This is an account of results in ChEMBL document CHEMBL1961873, “Compounds: GSK PKIS; Assays: Nanosyn kinase panel” (2012).

The target of experiment [1] is Calcium/calmodulin-dependent protein kinase type II subunit alpha (Homo sapiens) (UniProt Q9UQM7). The conditions noted are these: at 1 µM.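 Note: reported value is a mean percent inhibition of CAMK2A.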
Experiment [2] addresses Calcium/calmodulin-dependent protein kinase type II subunit delta (Homo sapiens) (UniProt Q13557). Particulars: at 0.1 µM.
Experiment [3] shares this target. Particulars: at 1 µM.
Experiment [4] concerns the target T1, Calcium/calmodulin-dependent protein kinase type IV (Homo sapiens) (UniProt Q16566).
T1 sequence (whole entry): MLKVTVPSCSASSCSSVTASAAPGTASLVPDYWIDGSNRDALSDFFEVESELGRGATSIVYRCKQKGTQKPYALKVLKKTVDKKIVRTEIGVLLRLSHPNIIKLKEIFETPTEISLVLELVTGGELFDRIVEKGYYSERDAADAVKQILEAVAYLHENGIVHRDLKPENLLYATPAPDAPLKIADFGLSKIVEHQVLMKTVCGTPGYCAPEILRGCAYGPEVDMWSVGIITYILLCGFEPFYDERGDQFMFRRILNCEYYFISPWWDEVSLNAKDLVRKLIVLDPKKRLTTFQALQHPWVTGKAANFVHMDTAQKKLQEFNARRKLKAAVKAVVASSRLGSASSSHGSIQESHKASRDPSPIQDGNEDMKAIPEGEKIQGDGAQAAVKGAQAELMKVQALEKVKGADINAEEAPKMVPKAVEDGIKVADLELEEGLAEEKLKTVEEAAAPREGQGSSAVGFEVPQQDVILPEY
Particulars: at 0.1 µM.

In experiment [5] the target is T1, Calcium/calmodulin-dependent protein kinase type IV (Homo sapiens). Particulars: at 1 µM.
In experiment [6] the target is T2, Serine/threonine-protein kinase Chk1 (Homo sapiens) (UniProt O14757).
T2 sequence (whole entry): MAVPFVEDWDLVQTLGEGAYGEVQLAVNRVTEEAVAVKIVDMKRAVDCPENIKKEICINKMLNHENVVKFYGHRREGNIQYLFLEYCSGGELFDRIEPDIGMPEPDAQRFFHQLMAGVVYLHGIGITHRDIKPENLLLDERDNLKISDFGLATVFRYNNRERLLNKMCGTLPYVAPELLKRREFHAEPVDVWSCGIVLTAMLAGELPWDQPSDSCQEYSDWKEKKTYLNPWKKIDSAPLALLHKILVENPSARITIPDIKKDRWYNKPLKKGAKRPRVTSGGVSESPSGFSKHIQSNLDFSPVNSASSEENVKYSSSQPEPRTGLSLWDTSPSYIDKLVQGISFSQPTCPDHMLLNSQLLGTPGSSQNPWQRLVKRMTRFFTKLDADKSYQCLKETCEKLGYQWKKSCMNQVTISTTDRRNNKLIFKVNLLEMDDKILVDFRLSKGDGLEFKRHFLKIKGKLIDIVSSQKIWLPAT
Particulars: at 0.1 µM.

Experiment [7] has as its target T2, Serine/threonine-protein kinase Chk1 (Homo sapiens). Particulars: at 1 µM.
Experiment [8] addresses Serine/threonine-protein kinase Chk2 (Homo sapiens) (UniProt O96017). The conditions noted are these: at 0.1 µM.
Experiment [9] has the same target. Particulars: at 1 µM.
In experiment [10] the target is Death-associated protein kinase 1 (Homo sapiens) (UniProt P53355). Particulars: at 0.1 µM.
Chain of Death-associated protein kinase 1 (Homo sapiens) (P53355 whole entry, looked up): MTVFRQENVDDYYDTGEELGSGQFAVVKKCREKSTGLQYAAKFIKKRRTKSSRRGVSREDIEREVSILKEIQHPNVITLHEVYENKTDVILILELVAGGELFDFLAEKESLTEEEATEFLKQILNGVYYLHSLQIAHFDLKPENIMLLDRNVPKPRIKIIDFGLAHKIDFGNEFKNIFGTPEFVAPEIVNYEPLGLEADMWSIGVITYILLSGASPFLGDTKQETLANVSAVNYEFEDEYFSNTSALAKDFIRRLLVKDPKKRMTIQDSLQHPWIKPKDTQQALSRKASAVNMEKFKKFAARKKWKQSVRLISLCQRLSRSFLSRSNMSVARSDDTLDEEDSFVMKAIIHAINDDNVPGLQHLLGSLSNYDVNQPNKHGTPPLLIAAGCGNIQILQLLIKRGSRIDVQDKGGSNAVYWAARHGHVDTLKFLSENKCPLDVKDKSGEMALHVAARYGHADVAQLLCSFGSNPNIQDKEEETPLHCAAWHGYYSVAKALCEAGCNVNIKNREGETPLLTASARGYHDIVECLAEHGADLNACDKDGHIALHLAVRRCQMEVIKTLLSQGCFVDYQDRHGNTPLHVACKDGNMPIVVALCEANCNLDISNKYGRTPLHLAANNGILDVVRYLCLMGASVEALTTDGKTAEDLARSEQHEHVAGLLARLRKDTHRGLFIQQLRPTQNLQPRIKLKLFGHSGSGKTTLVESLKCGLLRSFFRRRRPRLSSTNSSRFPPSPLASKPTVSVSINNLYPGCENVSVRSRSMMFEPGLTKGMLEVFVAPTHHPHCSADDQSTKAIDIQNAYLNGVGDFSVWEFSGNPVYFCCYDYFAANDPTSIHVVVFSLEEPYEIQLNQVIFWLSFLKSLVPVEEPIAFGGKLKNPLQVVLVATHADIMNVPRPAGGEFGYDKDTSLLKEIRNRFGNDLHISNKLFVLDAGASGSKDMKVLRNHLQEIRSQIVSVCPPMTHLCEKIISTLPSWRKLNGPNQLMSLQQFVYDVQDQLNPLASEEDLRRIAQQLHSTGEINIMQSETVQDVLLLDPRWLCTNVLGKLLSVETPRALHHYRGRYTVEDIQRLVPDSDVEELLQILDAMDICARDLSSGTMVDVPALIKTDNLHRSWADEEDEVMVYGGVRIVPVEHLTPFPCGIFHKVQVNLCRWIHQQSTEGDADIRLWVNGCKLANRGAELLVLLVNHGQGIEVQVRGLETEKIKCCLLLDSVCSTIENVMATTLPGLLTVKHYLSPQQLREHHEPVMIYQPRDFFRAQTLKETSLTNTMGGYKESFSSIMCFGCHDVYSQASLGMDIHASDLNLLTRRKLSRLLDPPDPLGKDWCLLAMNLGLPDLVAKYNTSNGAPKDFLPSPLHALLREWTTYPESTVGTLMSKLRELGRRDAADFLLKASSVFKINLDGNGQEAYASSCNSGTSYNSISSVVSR
For experiment [11] the target is unchanged. The conditions noted are these: at 1 µM.
For experiment [12], the target named is T3, Serine/threonine-protein kinase DCLK2 (Homo sapiens) (UniProt Q8N568).
T3 sequence (whole entry): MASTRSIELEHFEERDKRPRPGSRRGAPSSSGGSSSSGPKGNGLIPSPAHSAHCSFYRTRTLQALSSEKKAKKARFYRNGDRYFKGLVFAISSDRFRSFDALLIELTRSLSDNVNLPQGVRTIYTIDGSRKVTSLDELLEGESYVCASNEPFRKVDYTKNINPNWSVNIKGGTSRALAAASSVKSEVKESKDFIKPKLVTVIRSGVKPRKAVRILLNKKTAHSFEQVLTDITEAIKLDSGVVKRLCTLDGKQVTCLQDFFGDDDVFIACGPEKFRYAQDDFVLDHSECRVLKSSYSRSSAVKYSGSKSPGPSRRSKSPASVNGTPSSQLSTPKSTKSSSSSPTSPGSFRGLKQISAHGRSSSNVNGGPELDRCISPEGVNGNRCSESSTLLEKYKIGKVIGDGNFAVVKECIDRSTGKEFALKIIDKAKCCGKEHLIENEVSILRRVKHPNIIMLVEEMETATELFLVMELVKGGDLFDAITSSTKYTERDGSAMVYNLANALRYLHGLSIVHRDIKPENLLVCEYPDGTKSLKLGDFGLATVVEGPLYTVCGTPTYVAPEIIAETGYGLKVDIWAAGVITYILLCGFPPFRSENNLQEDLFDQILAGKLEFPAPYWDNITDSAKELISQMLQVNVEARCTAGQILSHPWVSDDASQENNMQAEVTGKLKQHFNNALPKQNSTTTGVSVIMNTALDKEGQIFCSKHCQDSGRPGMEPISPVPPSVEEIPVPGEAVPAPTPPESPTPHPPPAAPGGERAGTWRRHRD
The conditions noted are these: at 0.1 µM.

Experiment [13] concerns the target T3, Serine/threonine-protein kinase DCLK2 (Homo sapiens). Particulars: at 1 µM.
The target of experiment [14] is MAP kinase-activated protein kinase 2 (Homo sapiens) (UniProt P49137). Particulars: at 0.1 µM.
Chain of MAP kinase-activated protein kinase 2 (Homo sapiens) (P49137 whole entry, looked up): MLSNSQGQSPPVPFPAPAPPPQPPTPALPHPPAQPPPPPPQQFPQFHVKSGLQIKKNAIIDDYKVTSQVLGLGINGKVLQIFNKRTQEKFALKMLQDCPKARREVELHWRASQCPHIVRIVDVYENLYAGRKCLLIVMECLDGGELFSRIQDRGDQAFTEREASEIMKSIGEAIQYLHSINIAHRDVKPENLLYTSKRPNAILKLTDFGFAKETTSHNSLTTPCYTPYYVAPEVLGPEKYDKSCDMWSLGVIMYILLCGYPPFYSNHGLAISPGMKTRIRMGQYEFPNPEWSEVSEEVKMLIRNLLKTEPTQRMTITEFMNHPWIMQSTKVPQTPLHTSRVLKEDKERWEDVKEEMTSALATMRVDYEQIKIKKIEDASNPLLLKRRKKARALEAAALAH
The target is the same in experiment [15]. Particulars: at 1 µM.
Experiment [16] addresses MAP kinase-activated protein kinase 3 (Homo sapiens) (UniProt Q16644). The conditions noted are these: at 0.1 µM.
The target is the same in experiment [17]. The conditions noted are these: at 1 µM.
For experiment [18], the target named is Serine/threonine-protein kinase MARK1 (Homo sapiens) (UniProt Q9P0L2). Particulars: at 0.1 µM.
Chain of Serine/threonine-protein kinase MARK1 (Homo sapiens) (Q9P0L2 whole entry, looked up): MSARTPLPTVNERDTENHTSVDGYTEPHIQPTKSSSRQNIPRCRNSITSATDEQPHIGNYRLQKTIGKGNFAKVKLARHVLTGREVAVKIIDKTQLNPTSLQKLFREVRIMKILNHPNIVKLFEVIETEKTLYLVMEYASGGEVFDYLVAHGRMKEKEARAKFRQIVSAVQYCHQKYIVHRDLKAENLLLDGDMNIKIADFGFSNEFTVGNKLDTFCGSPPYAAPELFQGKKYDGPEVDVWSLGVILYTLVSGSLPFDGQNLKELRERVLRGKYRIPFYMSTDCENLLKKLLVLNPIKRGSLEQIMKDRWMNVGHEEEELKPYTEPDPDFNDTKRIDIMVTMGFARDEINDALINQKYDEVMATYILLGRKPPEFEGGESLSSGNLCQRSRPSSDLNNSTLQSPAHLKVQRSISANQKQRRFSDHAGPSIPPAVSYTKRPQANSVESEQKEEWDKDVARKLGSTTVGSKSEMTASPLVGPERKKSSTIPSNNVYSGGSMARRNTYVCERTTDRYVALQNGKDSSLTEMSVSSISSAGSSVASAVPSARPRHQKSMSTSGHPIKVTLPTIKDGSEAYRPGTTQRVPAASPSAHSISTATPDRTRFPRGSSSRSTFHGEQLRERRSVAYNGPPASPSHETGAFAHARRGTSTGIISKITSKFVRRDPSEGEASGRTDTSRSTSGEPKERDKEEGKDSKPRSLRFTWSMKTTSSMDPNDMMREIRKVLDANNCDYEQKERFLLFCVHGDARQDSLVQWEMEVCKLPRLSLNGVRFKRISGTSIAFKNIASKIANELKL
For experiment [19] the target is unchanged. The conditions noted are these: at 1 µM.
Experiment [20] has as its target MAP/microtubule affinity-regulating kinase 3 (Homo sapiens) (UniProt P27448). Particulars: at 0.1 µM.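 Note: mean percent inhibition of MARK3 kinase activity, measured within the GSK PKIS screening panel.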

Chain of MAP/microtubule affinity-regulating kinase 3 (Homo sapiens) (P27448 whole entry, looked up): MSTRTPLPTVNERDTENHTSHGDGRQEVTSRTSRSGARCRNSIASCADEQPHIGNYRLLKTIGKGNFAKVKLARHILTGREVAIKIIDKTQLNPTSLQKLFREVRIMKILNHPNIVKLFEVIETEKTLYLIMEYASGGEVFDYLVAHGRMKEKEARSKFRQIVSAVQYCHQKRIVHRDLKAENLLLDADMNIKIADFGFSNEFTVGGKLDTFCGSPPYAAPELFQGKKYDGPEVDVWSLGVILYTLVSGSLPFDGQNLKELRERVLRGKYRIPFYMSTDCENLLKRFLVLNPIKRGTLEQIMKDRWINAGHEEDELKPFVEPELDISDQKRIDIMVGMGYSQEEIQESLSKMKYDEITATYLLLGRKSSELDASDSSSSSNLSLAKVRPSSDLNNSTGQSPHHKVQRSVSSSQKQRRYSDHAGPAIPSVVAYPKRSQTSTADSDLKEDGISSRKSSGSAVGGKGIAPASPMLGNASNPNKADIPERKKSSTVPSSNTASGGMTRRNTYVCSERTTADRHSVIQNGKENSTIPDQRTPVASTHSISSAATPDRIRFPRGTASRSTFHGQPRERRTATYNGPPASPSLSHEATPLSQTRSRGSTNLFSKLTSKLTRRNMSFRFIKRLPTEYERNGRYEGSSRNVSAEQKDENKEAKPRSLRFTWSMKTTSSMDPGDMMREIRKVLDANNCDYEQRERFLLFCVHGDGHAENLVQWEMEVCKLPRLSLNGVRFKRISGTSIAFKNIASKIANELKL
Chain of Calcium/calmodulin-dependent protein kinase type II subunit delta (Homo sapiens) (Q13557 whole entry): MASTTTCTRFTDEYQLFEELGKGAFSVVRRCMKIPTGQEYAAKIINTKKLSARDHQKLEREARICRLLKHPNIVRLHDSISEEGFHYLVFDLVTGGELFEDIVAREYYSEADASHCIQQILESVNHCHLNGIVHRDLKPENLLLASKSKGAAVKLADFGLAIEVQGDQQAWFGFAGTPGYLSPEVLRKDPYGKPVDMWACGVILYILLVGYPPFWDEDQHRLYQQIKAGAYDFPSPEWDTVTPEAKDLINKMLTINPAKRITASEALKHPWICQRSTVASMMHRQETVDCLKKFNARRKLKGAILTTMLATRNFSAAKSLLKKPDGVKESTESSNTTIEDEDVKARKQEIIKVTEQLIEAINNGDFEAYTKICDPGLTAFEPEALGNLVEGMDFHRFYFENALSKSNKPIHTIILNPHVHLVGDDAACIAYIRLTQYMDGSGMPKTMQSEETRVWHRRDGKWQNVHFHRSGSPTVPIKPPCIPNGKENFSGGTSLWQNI
Chain of Calcium/calmodulin-dependent protein kinase type II subunit alpha (Homo sapiens) (Q9UQM7 whole entry): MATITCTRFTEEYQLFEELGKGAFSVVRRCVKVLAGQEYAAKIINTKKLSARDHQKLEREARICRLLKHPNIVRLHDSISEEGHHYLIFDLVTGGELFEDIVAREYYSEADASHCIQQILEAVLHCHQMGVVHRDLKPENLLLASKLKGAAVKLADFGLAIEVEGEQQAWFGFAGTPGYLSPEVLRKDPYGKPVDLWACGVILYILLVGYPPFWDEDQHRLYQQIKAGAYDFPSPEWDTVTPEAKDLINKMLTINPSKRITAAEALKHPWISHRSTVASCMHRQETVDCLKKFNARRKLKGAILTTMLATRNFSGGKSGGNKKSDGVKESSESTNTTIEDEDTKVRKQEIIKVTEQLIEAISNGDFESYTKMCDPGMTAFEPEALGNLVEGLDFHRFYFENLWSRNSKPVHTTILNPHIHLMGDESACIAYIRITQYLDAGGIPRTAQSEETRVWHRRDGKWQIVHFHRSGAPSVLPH
Chain of Serine/threonine-protein kinase Chk2 (Homo sapiens) (O96017 whole entry): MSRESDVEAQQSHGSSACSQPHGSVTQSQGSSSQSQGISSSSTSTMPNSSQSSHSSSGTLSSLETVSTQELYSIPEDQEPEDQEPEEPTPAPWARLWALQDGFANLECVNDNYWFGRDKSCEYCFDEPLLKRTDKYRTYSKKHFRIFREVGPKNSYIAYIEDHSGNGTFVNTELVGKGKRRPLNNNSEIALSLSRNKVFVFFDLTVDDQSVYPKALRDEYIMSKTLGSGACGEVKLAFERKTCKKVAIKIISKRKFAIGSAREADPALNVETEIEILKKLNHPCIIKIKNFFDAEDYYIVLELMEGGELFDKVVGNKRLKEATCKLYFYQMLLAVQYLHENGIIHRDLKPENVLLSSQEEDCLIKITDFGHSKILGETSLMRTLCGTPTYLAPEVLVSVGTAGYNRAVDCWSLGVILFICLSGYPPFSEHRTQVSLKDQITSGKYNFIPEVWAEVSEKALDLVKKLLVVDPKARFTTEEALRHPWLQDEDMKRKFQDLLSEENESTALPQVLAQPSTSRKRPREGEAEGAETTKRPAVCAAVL

Regarding `c1ccc(Cc2nc3ccc(Nc4ncnc5ccccc45)cc3[nH]2)cc1`, the inhibition (as a rule, the change of the read-out against control, counted positive when it falls) is 2% in experiment [1]; 1.68% in [2]; 2.41% in [3]; -2.03% in experiment [4]; -1.81% in [5]; 2.86% in experiment [6]. Further, the inhibition was 9.39% in experiment [7]; 1.71% in experiment [8]; 5.02% in experiment [9]; 3.43% in experiment [10]; 5.17% in experiment [11]; -0.21% in experiment [12]. The inhibition in experiment [13] turned out to be 1.02%; in experiment [14], 1.39%; in experiment [15], 1.85%; in experiment [16], 3.82%; in [17], 4.05%; in experiment [18], 1.85%. The results for the inhibition in experiment [19] and in experiment [20] were 6.13% and 1.67%, respectively.
Consider `NS(=O)(=O)c1ccc(-c2cc3ccncc3cc2OCc2ccccc2)cc1`, for which the inhibition in [1] was 2.94%; in experiment [2], 2.4%; in experiment [3] it was 4.59%; in experiment [4], -1.16%; in experiment [5], 2.15%; in [6] it was 0.26%. Besides, the inhibition in experiment [7] was determined as 0.12%; in experiment [8] it was 2.85%; in [9], 4.7%; in [10], 1.1%; in experiment [11], 1.02%; in experiment [12], 0.91%. Further, the inhibition in [13] was determined as 3.41%; in experiment [14] it was 1.47%; in [15] it was 1.1%; in [16], 5.12%; in [17], 6.72%; in [18] it was 0.77%. In addition, the inhibition in [19] was 3.63%; in experiment [20] it was -0.26%.
`Nc1nccc(-c2c(-c3ccc(F)cc3)nn3cc(C(F)(F)F)ccc23)n1`: the inhibition in experiment [1] was -1.99%; in experiment [2], 0.49%; in experiment [3] it was -0.48%; in experiment [4], -0.17%; in experiment [5], -1%; in experiment [6] it was -1.52%. For the same compound, the inhibition was -2.44% in [7]; 0.02% in [8]; -0.27% in experiment [9]; 2.24% in experiment [10]; 1.3% in experiment [11]; -1.79% in experiment [12]. Further, the inhibition was -1.22% in experiment [13]; -0.92% in experiment [14]; -1.14% in experiment [15]; 5.47% in [16]; 19.9% in experiment [17]; -0.24% in [18]. Further, the figures for the inhibition in experiment [19] and in experiment [20] were -0.05% and -0.09%, respectively.
Regarding `O=S(=O)(CCOCc1ccc(-c2ccc3ncnc(Nc4ccc(OCc5cccc(F)c5)c(Cl)c4)c3c2)o1)c1ccccc1`, the inhibition in [1] was -0.9%; in experiment [2] it was 0.42%; in experiment [3] it was 1.29%; in experiment [4] it was -1.19%; in [5], -1.67%; in experiment [6], 3.34%. Further, the inhibition in [7] was 2.55%; in [8] it was 1.33%; in experiment [9], 3.09%; in experiment [10], 1.67%; in experiment [11], 0.71%; in experiment [12], -0.21%. Besides, the inhibition was 1.2% in experiment [13]; 0.69% in experiment [14]; 0.79% in experiment [15]; -0.36% in experiment [16]; 2.16% in [17]; -0.2% in experiment [18]. Besides, the results for the inhibition in experiment [19] and in [20] were 2.87% and 0.76%, respectively.
As for `CCS(=O)(=O)c1ccc(OC)c(Nc2nccc(N(C)c3ccc4c(C)n[nH]c4c3)n2)c1`, the inhibition in [1] was -0.61%; in [2], 3.29%; in experiment [3] it was 6.46%; in experiment [4], -1.76%; in experiment [5] it was -2.8%; in experiment [6], 4.57%. Further, the inhibition in experiment [7] was 2.19%; in experiment [8], 3.81%; in experiment [9] it was 8.77%; in experiment [10], 7.35%; in experiment [11], 4.98%; in experiment [12], -0.1%. The inhibition was found to be 2.14% in [13]; 2.62% in experiment [14]; 1.63% in [15]; 3.91% in experiment [16]; 6.4% in [17]; 2.93% in experiment [18]. The values for the inhibition in experiment [19] and in experiment [20] were 3.99% and 3.81%, respectively.
As for `Cc1ccc(NC(=O)CC2CC2)cc1-c1ccc(C(=O)NCC2CC2)cc1`, the inhibition in [1] was 2.95%; in [2], 2.84%; in [3], 3.34%; in experiment [4], -0.3%; in experiment [5], -0.84%; in [6] it was 7.49%. Further, the inhibition was 10.9% in experiment [7]; 6.96% in [8]; 7.62% in experiment [9]; 11.5% in [10]; 12.4% in experiment [11]; 1.13% in experiment [12]. Moreover, the inhibition in [13] came to 0.51%; in [14] it was 4.17%; in experiment [15], 4.27%; in experiment [16], 18.4%; in [17] it was 33.5%; in experiment [18] it was 2.05%. Also, the inhibition in experiment [19] was 2.04%; in experiment [20] it was 2.42%.
